# Source: the supplement of paper PMC6555819
# What was measured:
# Assay in all cases: PBM binding z-score (relative to random genomic background probes); higher = stronger binding; sequences stand for … in GC…GCGATTGACAGCGTAGAATGAAGG
# [1] = test system: RARb homodimer (NR concentration 270 nM)
# Procedure, shortened: (§1)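 Binding buffer was PBS pH 7.4 with 2% milk, 0.02% Triton X-100, 1 mM DTT, 0.2 mg/mL BSA and 0.4 mg/ml salmon testes DNA. In it, ligand-free nuclear receptor dimers were incubated 1 h on custom Agilent 4×180K protein-binding microarrays carrying double-stranded probes. Antibodies against each partner (one per run) detected binding, and z-scores were calculated against random background probes after regression normalization of scanned fluorescence.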
# [2] = test system: RARg:RXRa (NR concentration 270 nM, RXRa partner concentration 90 nM)
# Procedure, shortened: as §1
# [3] = test system: RARg homodimer (NR concentration 270 nM)
# Procedure, shortened: as §1
# [4] = test system: RXRa DBDmut IVT, anti-RXR (DBD mutation: RXRa K156A/R161A, NR concentration 90 nM)
# Procedure, shortened: as §1
# [5] = test system: RXRa homodimer (NR concentration 180 nM)
# Procedure, shortened: as §1
# [6] = test system: THRa:RXRa (NR concentration 90 nM, RXRa partner concentration 90 nM)
# Procedure, shortened: as §1
# [7] = test system: THRa homodimer (NR concentration 90 nM)
# Procedure, shortened: as §1
# [8] = test system: VDR homodimer (NR concentration 270 nM)
# Procedure, shortened: as §1
Sequence,PBM binding z-score [1],PBM binding z-score [2],PBM binding z-score [3],PBM binding z-score [4],PBM binding z-score [5],PBM binding z-score [6],PBM binding z-score [7],PBM binding z-score [8]
TAGCCTAGGTCATTGTGCCAGTATAGTACGCATC,2.7,3.4,3.77,1.9,2.17,2.61,1.03,1.2
CCGAGTATGTTACGAGGGGGCATTCAGTGCGAAT,1.63,1.76,1.26,2.1,1.31,2.31,0.458,3.74
CTATGTAGGTTAAGGGGGTCATTCTGTTTGAAAG,3.79,4.83,3.82,2.56,5.51,3.69,2.09,4.58
CCGAGTAGGTTACGAGGGGGCATTGAGTGCGAAT,1.96,3.29,2.3,1.46,2.21,3.98,0.378,3.76
CGAACTAGGTAACCAGGACAGTGAAGAGGTTGGA,0.378,0.0852,0.279,-0.359,0.345,1.37,0.609,-0.193
ATATGTAGGATAGGGTCATTCAGAAAGTAGGGAA,2.75,3.19,2.22,1.78,4.32,3.59,2.24,3.42
ACTTACGGGTCAAGGAGGTTATAGCACGCGTATA,3.46,5.23,4.78,2.07,5.73,3.33,0.489,2.26
CCTTACAGGTCACGAGGTTATAGCACGACGAGCG,4.51,6.3,6.12,2.77,6.64,3.98,1.85,2.48
ATCTGTAGGTTAGGGTCATTCAGAAAGTAGGGAA,3.65,4.2,3.96,2.35,5.32,4.19,3.53,4.36
CGAACTAGGTCACCACGACAGTGAAGAGGTTGGA,3.15,4.59,5.39,1.66,3.31,3.02,1.16,0.592
CGAACTAGGTCACCAGGGCAGTGAAGAGGTTGGA,3.62,4.53,5.52,1.03,3.26,3.09,1.39,0.712
CGAACTAGCTCAAAGGACAGTGAAAGGCGACGTA,0.955,0.138,0.6,-0.347,-0.119,0.0409,-0.622,-0.00865
CGAACTAGTTCAAAGGACAGTGAAAGGCGACGTA,1.43,1.25,1.73,2.02,0.848,0.426,-0.6,0.808
CCTACTGGGCCACGAAAGGTGATTGATTCAGTGA,1.02,0.589,0.505,-0.663,0.207,1.41,-0.377,-0.289
TTACGAAGGTGAAAGGTCGTTGATGCACGCCTTG,2.49,4.08,2.19,0.342,5.5,2.33,0.141,1.25
CCGACTGGGCCATTCAGAGGTCATTGATCATATG,3.91,4.49,3.13,1.43,3.85,3.01,1.22,3.2
CGTCCAAGGTCAACAGGTCAGTGAAAGCGACGTG,5.3,7.26,7.37,3.65,6.49,4.23,2.98,2.51
ATATTTAGGTTAGGGTCATTCAGAAAGTAGGGAA,3.47,4.06,3.55,2.76,4.71,4.2,3.85,4.22
AGTCAAAGTTCAGGACGAGGTAATGTAAAGCACG,3.05,4.89,4.72,3.05,3.37,3.5,1.44,2.1
CGAACTAGGTCCCCAGGACAGTGAAGAGGTTGGA,-0.127,-0.281,-0.0988,-0.51,-0.31,0.965,0.258,-0.533
CCGAGTAGGTTACGAGGGGGGATTCAGTGCGAAT,1.82,2.43,1.99,1.88,1.24,3.19,1.76,1.94
CTATGTAGGTTAAGGGGGTCATTGAGTTTGAAAG,4.02,5.46,4.18,2.81,5.76,4.01,2.02,7.05
CGAACTAGGCCAAAGGACAGTGAAAGGCGACGTA,0.837,0.441,1.2,-0.376,0.196,-0.277,-0.915,-0.627
CCTACTGGGCCAAAGGTCAGTGATTCCAATGCTC,4.33,4.71,4.48,-0.00245,4.48,2.35,0.381,0.516
CCTGCTAGGTCATGGTCAGGTAATCTACAGTATG,3.22,4.26,4.73,1.77,3.01,3.55,1.97,0.414
TCGAGTAGGTTACGGGGGCATTCACGGATGAAGA,2.05,3.38,2.31,1.78,3.16,2.86,1.23,2.93
AGTCAAAGTTCATCTTGGTAACGTAAGATATGCT,4.03,5.43,5.84,4.52,4.52,2.03,-0.478,4.88
CGTCCAACGTCAAGGTCAGTGAAAGAGACTCGAA,3.13,2.61,3.16,0.737,1.9,2.57,1.67,0.844
